Measurements as given in PubChem BioAssay AID1159580 (chemical genetic matrix, 2015).
Values joined by “and” are separate entries in the source; they are usually repeats but may differ in a detail not shown here. Identical values can stand only once. The whole screen tested about 5,500 compounds, of which about 2,000 (36%) were called active. About 18% were inconclusive and are not listed. Rule as the data show it: active = normalized growth mostly below about 0.91 (no sharp cut-off); inconclusive = no clear call, values can overlap the other calls; inactive = mostly above about 0.92. The list shows a part of the results.

Assay: chemical genetic growth profiling, strain panel (AID 1159580);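 also: tested at 20 µM; growth read once vehicle control cultures reached saturation at 30 °C; 1 = growth at the plate median or of vehicle wells; lower values mean less growth of the strain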
Settings: S. cerevisiae deletion strains, growth OD

Measured: normalized growth

Nc1ccc(S(=O)(=O)Nc2ccnn2-c2ccccc2)cc1
inactive: locus YAL013W, strain DEP1, active compounds read low 1.04 | locus YAL021C, strain ccr4, active compounds read low 0.986 | locus YAL026C, strain drs2, active compounds read low 0.977 | locus YAL030W, strain snc1, active compounds read low 1.01 | locus YAL040C, strain CLN3, active compounds read low 1.02 | locus YBL061C, strain skt5, active compounds read low 1.01 | locus YBR009C, strain hhf1, active compounds read low 1.01 | locus YBR021W, strain FUR4, active compounds read low 0.994 | locus YBR023C, strain chs3, active compounds read low 0.999 | locus YBR171W, strain sec66, active compounds read low 0.993 | locus YBR229C, strain ROT2, active compounds read low 1.01 | locus YBR231C, strain swc5, active compounds read low 1.01 | locus YBR279W, strain paf1, active compounds read low 0.996 | locus YCL011C, strain gbp2, active compounds read low 0.982 | locus YCL016C, strain dcc1, active compounds read low 0.999 | locus YCL029C, strain bik1, active compounds read low 0.995 | locus YCL061C, strain MRC1 (second series), active compounds read low 1.02 | locus YCL061C, strain MRC1, active compounds read low 0.997 | locus YCL069W, strain vba3, active compounds read low 0.991 | locus YCR088W, strain abp1, active compounds read low 0.982 | locus YDL005C, strain med2, active compounds read low 0.98 | locus YDL035C, strain GPR1, active compounds read low 0.999 | locus YDL040C, strain nat1, active compounds read low 0.993 | locus YDL074C, strain BRE1, active compounds read low 1.02 | locus YDL101C, strain DUN1, active compounds read low 1.02 | locus YDL134C, strain PPH21, active compounds read low 0.995 | locus YDL185W, strain tfp1, active compounds read low 1 | locus YDL192W, strain arf1, active compounds read low 0.995 | locus YDR001C, strain nth1, active compounds read low 0.994 | locus YDR069C, strain doa4, active compounds read low 0.999 | locus YDR101C, strain arx1, active compounds read low 1.01 | locus YDR137W, strain rgp1, active compounds read low 0.938 | locus YDR150W, strain NUM1, active compounds read low 1.02 and 1.01 | locus YDR159W, strain sac3, active compounds read low 1.02 | locus YDR162C, strain NBP2, active compounds read low 0.999 | locus YDR195W, strain ref2 0.961 | locus YDR297W, strain sur2, active compounds read low 0.998 | locus YDR318W, strain mcm21, active compounds read low 0.99 | locus YDR334W, strain swr1, active compounds read low 0.95 | locus YDR335W, strain msn5, active compounds read low 0.998 | locus YDR363W, strain ESC2, active compounds read low 1.01 | locus YDR388W, active compounds read low 1 | locus YDR392W, strain spt3, active compounds read low 0.96 | locus YDR502C, strain sam2, active compounds read low 1.03 | locus YEL003W, strain gim4, active compounds read low 0.986 | locus YEL037C, strain rad23, active compounds read low 0.991 | locus YEL061C, strain CIN8 (second series), active compounds read low 0.992 | locus YEL061C, strain CIN8, active compounds read low 1.01 | locus YER002W, strain NOP16, active compounds read low 1.01 | locus YER015W, strain faa2, active compounds read low 0.997 | locus YER016W, strain bim1, active compounds read low 1.01 | locus YER110C, active compounds read low 0.993 | locus YER111C, strain swi4, active compounds read low 1.01 | locus YER155C, strain BEM2 (second series), active compounds read low 1 | locus YER155C, strain BEM2, active compounds read low 1.01 | locus YER167W, strain BCK2, active compounds read low 1 | locus YFR010W, strain ubp6, active compounds read low 0.986 | locus YGL078C, strain dbp3, active compounds read low 0.999 | locus YGL086W, strain mad1, active compounds read low 1 | locus YGL167C, strain pmr1, active compounds read low 1 | locus YGL173C, strain kem1, active compounds read low 0.986 | locus YGL227W, strain vid30, active compounds read low 0.998 | locus YGL240W, strain doc1, active compounds read low 1.02 | locus YGL248W, strain PDE1, active compounds read low 1.01 | locus YGL253W, strain hxk2, active compounds read low 0.988 | locus YGR135W, strain pre9, active compounds read low 0.994 | locus YGR229C, strain SMI1, active compounds read low 1.03 | locus YGR252W, strain gcn5, active compounds read low 0.958 | locus YHR013C, strain ard1, active compounds read low 1.04 | locus YHR027C, strain rpn1, active compounds read low 0.987 | locus YHR030C, strain SLT2, active compounds read low 1.01 and 0.958 | locus YHR079C, strain IRE1 (second series), active compounds read low 0.994 | locus YHR079C, strain IRE1, active compounds read low 0.967 | locus YHR094C, strain hxt1, active compounds read low 0.988 | locus YHR129C, strain ARP1, active compounds read low 1.01 | locus YHR142W, strain chs7, active compounds read low 0.965 | locus YHR200W, strain rpn10, active compounds read low 0.991 | locus YIL066C, strain RNR3, active compounds read low 1.02 | locus YIL073C, strain SPO22, active compounds read low 0.972 | locus YIL125W, strain kgd1, active compounds read low 1 | locus YIR030C, strain dcg1, active compounds read low 0.993 | locus YJL092W, strain hpr5, active compounds read low 0.984 | locus YJL095W, strain BCK1 (second series), active compounds read low 0.996 | locus YJL095W, strain BCK1, active compounds read low 1.05 and 0.981 | locus YJL115W, strain asf1, active compounds read low 0.965 | locus YJL129C, strain trk1, active compounds read low 0.991 | locus YJL134W, strain LCB3, active compounds read low 1 | locus YJL154C, strain vps35, active compounds read low 0.979 | locus YJL164C, strain tpk1, active compounds read low 0.994 | locus YJL166W, strain qcr8, active compounds read low 1.01 | locus YJL168C, strain set2, active compounds read low 0.996 | locus YJL187C, strain SWE1 (second series), active compounds read low 1.02 | locus YJL187C, strain SWE1, active compounds read low 1 | locus YJR043C, strain POL32, active compounds read low 1 | locus YJR066W, strain TOR1, active compounds read low 0.888
